Measurements published in PubChem BioAssay AID1159580 (chemical genetic matrix, 2015).
About 2,000 (36%) of roughly 5,500 compounds were called active. Not shown: some 18% with an inconclusive outcome. Cut-off read from the data, not from the text of the source: active = normalized growth mostly below about 0.91 (no sharp cut-off); inconclusive = no clear call, values can overlap the other calls; inactive = mostly above about 0.92. The list shows a part of the results.

Assay: chemical genetic growth profiling, strain panel (AID 1159580);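 note: tested at 20 µM; growth read once vehicle control cultures reached saturation at 30 °C; 1 = growth at the plate median or of vehicle wells; lower values mean less growth of the strain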
Conditions: S. cerevisiae deletion strains, growth OD

Measured: normalized growth

CC(C)NCC(O)COc1ccc(COCCOC(C)C)cc1 (stereo not given)
inactive: locus YAL021C, strain ccr4, active compounds read low 1 | locus YAL026C, strain drs2, active compounds read low 1.01 | locus YAL030W, strain snc1, active compounds read low 0.998 | locus YBL061C, strain skt5, active compounds read low 0.997 | locus YBR009C, strain hhf1, active compounds read low 0.998 | locus YBR023C, strain chs3, active compounds read low 0.998 | locus YBR171W, strain sec66, active compounds read low 1 | locus YBR231C, strain swc5, active compounds read low 1 | locus YBR279W, strain paf1, active compounds read low 1 | locus YCL011C, strain gbp2, active compounds read low 1.01 | locus YCL016C, strain dcc1, active compounds read low 0.999 | locus YCL061C, strain MRC1, active compounds read low 1 | locus YCL069W, strain vba3, active compounds read low 1 | locus YCR088W, strain abp1, active compounds read low 0.997 | locus YDL005C, strain med2, active compounds read low 1 | locus YDL040C, strain nat1, active compounds read low 1 | locus YDR001C, strain nth1, active compounds read low 1.01 | locus YDR069C, strain doa4, active compounds read low 1.02 | locus YDR137W, strain rgp1, active compounds read low 1.02 | locus YDR159W, strain sac3, active compounds read low 0.979 | locus YDR195W, strain ref2 0.97 | locus YDR297W, strain sur2, active compounds read low 1.01 | locus YDR334W, strain swr1, active compounds read low 1 | locus YDR335W, strain msn5, active compounds read low 1 | locus YDR392W, strain spt3, active compounds read low 0.947 | locus YEL003W, strain gim4, active compounds read low 1 | locus YEL037C, strain rad23, active compounds read low 1.02 | locus YEL061C, strain CIN8 (second series), active compounds read low 1 | locus YER015W, strain faa2, active compounds read low 0.995 | locus YER016W, strain bim1, active compounds read low 0.988 | locus YER111C, strain swi4, active compounds read low 1 | locus YER155C, strain BEM2 (second series), active compounds read low 1 | locus YFR010W, strain ubp6, active compounds read low 1.03 | locus YGL167C, strain pmr1, active compounds read low 1.01 | locus YGL173C, strain kem1, active compounds read low 1 | locus YGL227W, strain vid30, active compounds read low 1 | locus YGL240W, strain doc1, active compounds read low 1 | locus YGL253W, strain hxk2, active compounds read low 0.999 | locus YHR013C, strain ard1, active compounds read low 0.995 | locus YHR027C, strain rpn1, active compounds read low 0.999 | locus YHR030C, strain SLT2, active compounds read low 1.04 | locus YHR079C, strain IRE1, active compounds read low 1.05 | locus YHR142W, strain chs7, active compounds read low 1.01 | locus YJL092W, strain hpr5, active compounds read low 0.994 | locus YJL095W, strain BCK1 (second series), active compounds read low 1 | locus YJL095W, strain BCK1, active compounds read low 0.976 | locus YJL115W, strain asf1, active compounds read low 0.999 | locus YJL129C, strain trk1, active compounds read low 1 | locus YJL154C, strain vps35, active compounds read low 1.01 | locus YJL164C, strain tpk1, active compounds read low 1.01 | locus YJL166W, strain qcr8, active compounds read low 1.01 | locus YJL187C, strain SWE1, active compounds read low 1.01 | locus YJR066W, strain TOR1, active compounds read low 0.987 | locus YKL160W, strain elf1, active compounds read low 1 | locus YKR026C, strain gcn3, active compounds read low 0.986 | locus YKR091W, strain srl3, active compounds read low 1 | locus YLL001W, strain dnm1, active compounds read low 0.983 | locus YLL026W, active compounds read low 0.998 | locus YLL041C, strain sdh2, active compounds read low 1 | locus YLR027C, strain aat2, active compounds read low 0.998 | locus YLR113W, strain HOG1, active compounds read low 0.984 | locus YLR221C, strain rsa3, active compounds read low 1.01 | locus YLR258W, strain gsy2, active compounds read low 0.999 | locus YLR262C, strain YPT6 (second series), active compounds read low 1.01 | locus YLR320W, strain mms22, active compounds read low 0.999 | locus YLR342W, strain FKS1, active compounds read low 1 | locus YLR357W, strain rsc2, active compounds read low 0.982 | locus YLR370C, strain arc18, active compounds read low 1 | locus YLR384C, strain iki3, active compounds read low 0.999 | locus YML120C, strain ndi1, active compounds read low 0.984 | locus YMR058W, strain fet3, active compounds read low 1.01 | locus YMR125W, strain sto1, active compounds read low 0.994 | locus YMR129W, active compounds read low 1 | locus YMR205C, strain PFK2, active compounds read low 0.981 | locus YMR231W, strain pep5, active compounds read low 0.998 | locus YNL071W, strain lat1, active compounds read low 1.01 | locus YNL183C, strain NPR1, active compounds read low 0.996 | locus YNL209W, strain ssb2, active compounds read low 1 | locus YNL248C, strain rpa49, active compounds read low 0.999 | locus YNL322C, strain KRE1 (second series), active compounds read low 0.987 | locus YNR049C, strain mso1, active compounds read low 1 | locus YOR001W, strain rrp6, active compounds read low 1 | locus YOR070C, strain gyp1, active compounds read low 1.01 | locus YOR080W, strain dia2, active compounds read low 0.997 | locus YOR083W, strain WHI5, active compounds read low 1 | locus YOR106W, strain vam3, active compounds read low 1.01 | locus YOR231W, strain MKK1, active compounds read low 1.03 | locus YOR265W, strain rbl2, active compounds read low 1.03 | locus YOR270C, strain vph1, active compounds read low 1.01 | locus YOR290C, strain snf2, active compounds read low 1 | locus YPL051W, strain arl3, active compounds read low 1 | locus YPL078C, strain atp4, active compounds read low 1.01 | locus YPL106C, strain sse1, active compounds read low 1 | locus YPL240C, strain hsp82, active compounds read low 1.01 | locus YPL256C, strain CLN2, active compounds read low 1.03
